Experimental data from PubChem BioAssay (NCATS).
Records with an inconclusive call do not appear. The source made the active and inactive calls. The call rests on the fitted dose curve; in most records, active means well fitted cell-killing curve with a large enough effect; inconclusive means small, poorly fitted or top-dose-only effect, or effect the other way; inactive means flat fitted curve, though single readings scatter.

Experiments:
Test in all cases: Primary qHTS to identify gynecologic anti-cancer compounds using libraries of approved drugs and bioactive compounds (AID 1345084); further: nearly all actives have a fitted effect of over 55% in size
C33A = details: Gynecologic cancer cell panel viability, ATPlite luminescence, 48 h; series mostly up to 57.5 µM
In short: (§1)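 Luminescence from the ATPlite ATP-monitoring reagent indicates viable cell number; lower signal means cytotoxicity. Cells received compound 16 h after seeding and were exposed for 48 h across five concentrations.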

CAOV3 = details: Gynecologic cancer cell panel viability, ATPlite luminescence, 48 h; series mostly up to 57.5 µM
In short: as §1

CASKI = details: Gynecologic cancer cell panel viability, ATPlite luminescence, 48 h; series mostly up to 57.5 µM
In short: as §1

Es-2 = details: Gynecologic cancer cell panel viability, ATPlite luminescence, 48 h; series mostly up to 57.5 µM
In short: as §1

HeLa = details: Gynecologic cancer cell panel viability, ATPlite luminescence, 48 h; series mostly up to 57.5 µM
In short: as §1

Hek293T = details: Gynecologic cancer cell panel viability, ATPlite luminescence, 48 h, control line for the selectivity index; series mostly up to 57.5 µM
In short: as §1

JEG-3 = details: Gynecologic cancer cell panel viability, ATPlite luminescence, 48 h; series mostly up to 57.5 µM
In short: as §1

OV90 = details: Gynecologic cancer cell panel viability, ATPlite luminescence, 48 h; series mostly up to 57.5 µM
In short: as §1

PA-1 = details: Gynecologic cancer cell panel viability, ATPlite luminescence, 48 h; series mostly up to 57.5 µM
In short: as §1

Tov-21-G = details: Gynecologic cancer cell panel viability, ATPlite luminescence, 48 h; series mostly up to 57.5 µM
In short: as §1

Tov112D = details: Gynecologic cancer cell panel viability, ATPlite luminescence, 48 h; series mostly up to 57.5 µM
In short: as §1

Measured: Potency

C=CC(C)(O)CCC1C(C)(O)CCC2C(C)(C)CCCC21C (stereo not given)
inactive: all assays above

OCC(O)C(c1c[nH]c2ccccc12)c1c[nH]c2ccccc12 (stereo not given)
inactive: all assays above

CC(C)C1(O)C=C2C(=O)CC3C(C)(C(=O)O)CCCC3(C)C2CC1 (stereo not given)
inactive: all assays above

CC(C)(O)C1CC=C(C(=O)OC[C@H]2O[C@@H](Oc3cc(C(=O)O)cc(O)c3O)[C@H](O)[C@@H](O)[C@@H]2O)CC1 (stereo not given in full)
inactive: all assays above

COc1cccc(CNc2ccc(S(=O)(=O)Nc3nc4ccccc4s3)cc2)c1O
inactive: all assays above

Nc1c(-c2ccccc2)nc(Cl)c2c(O)n[nH]c(=O)c12
inactive: all assays above

CC(=O)OC1CC(=O)C2(C)C3CC4=C(OC(C)CC4=O)OC3(C)CCC2C1(C)C (stereo not given)
inactive: all assays above

CCc1nn(CCO)c(CC)c1Oc1cc(C#N)cc(C#N)c1
inactive: all assays above

COc1cc2c(c(O)c1OC/C=C(\C)CC/C=C(/C)CCC=C(C)C)CN(C(CCC(=O)O)C(=O)O)C2=O (stereo not given)
inactive: all assays above

CC(C)CC[C@@H](O)[C@](C)(O)[C@H]1CC[C@@]2(O)C3=CC(=O)[C@@H]4C[C@@H](O)[C@@H](O)C[C@]4(C)[C@H]3CC[C@]12C
inactive: all assays above

CC1C2=CC(=O)OC2(O)CC2C1C(OC(=O)c1ccccc1)C(OC(=O)c1ccccc1)C1(O)C2(C)CCC(O)C1(C)C(=O)O (stereo not given)
inactive: all assays above

C[C@@H]1C(=O)O[C@H]2[C@H]1CC[C@@]1(C)C(=O)C=C[C@@](C)(O)[C@H]21
inactive: all assays above

CC(C)c1ccc2c(c1)[C@H](O)CC1[C@@](C)(C(=O)O)CCC[C@]21C (stereo not given in full)
inactive: all assays above

Nc1nc2c(nc(Sc3ccc(Cl)cc3)n2[C@@H]2O[C@@H]3COP(=O)(O)O[C@H]3[C@H]2O)c(=O)[nH]1
inactive: all assays above

OC[C@@]1(O)CO[C@@H](OC[C@H]2O[C@@H](OCc3ccccc3)[C@H](O)[C@@H](O)[C@@H]2O)[C@@H]1O
inactive: all assays above
